Source: PubChem BioAssay (Tox21)
Results filed as inconclusive are left out. A call without a number means that no potency is given here. Activity calls are given as the source filed them. The call rests on the fitted dose curve; in most records, active means well fitted cell-killing curve with a large enough effect in the repeat runs; inconclusive means weak or mixed curves, or effect the other way; inactive means flat fitted curve, though single readings scatter.

Assay: qHTS assay to identify small molecule agonists of the TGF-beta/Smad signaling pathway - cell viability counter screen (AID 1346829); further: top concentration of the series differs between compounds; nearly all actives have a fitted effect of over 45% in size
Conditions: SBE-bla HEK293T viability, CellTiter-Glo luminescence, 5 h; series mostly up to 76.8 µM
Outline: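 Same-well cytotoxicity: CellTiter-Glo added after the 2 hr room-temperature beta-lactamase substrate step, luminescence measured 30 min later; cells had 5 hr of compound at 37 C.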

**Q.** For COC(=O)c1ccccc1CS(=O)(=O)NC(=O)Nc1nc(OC)cc(OC)n1, which Potency is on record?
**A.** The Potency was “inactive”.

**Q.** Which Potency does the source give for CN(C)CCN(C)C here?
**A.** Its Potency is “inactive”.

**Q.** For COc1cc(CC(C)N)cc(OC)c1OC (stereo not given), which Potency is on record?
**A.** The Potency was “inactive”.

**Q.** For COC(=O)c1ccc(CBr)cc1, which Potency is on record?
**A.** Its Potency is “inactive”.

**Q.** For COc1cc(CCN)cc(OC)c1OC, which Potency is on record?
**A.** The Potency was “inactive”.

**Q.** Which Potency does the source give for Oc1ccc2c3c1O[C@H]1[C@@H](O)C=C[C@H]4[C@@H](C2)NCC[C@@]341 here?
**A.** The Potency was “inactive”.

**Q.** For O=C(Cl)CCl, which Potency is on record?
**A.** The Potency was “inactive”.

**Q.** Which Potency does the source give for CC(C)NCC(O)c1ccc([N+](=O)[O-])cc1 (stereo not given) here?
**A.** Its Potency is “inactive”.

**Q.** For O=C(O)C(F)(F)C(F)(F)C(F)(F)C(F)(F)C(F)(F)C(F)(F)F, which Potency is on record?
**A.** The Potency was “inactive”.

**Q.** Which Potency does the source give for NC1(c2ccccc2)CCCCC1 here?
**A.** The Potency was “inactive”.

**Q.** For COc1ccc(CN2CCNCC2)c(OC)c1OC, which Potency is on record?
**A.** The Potency was “inactive”.

**Q.** For CC(C)(C)C(=O)Cl, which Potency is on record?
**A.** Its Potency is “inactive”.

**Q.** Which Potency does the source give for Cc1ccc(S(=O)(=O)N[C@@H](CCCCN)C(=O)CCl)cc1 here?
**A.** The Potency was “inactive”.

**Q.** For C#CC(C)(C)O, which Potency is on record?
**A.** Its Potency is “inactive”.

**Q.** Which Potency does the source give for C=C(Cl)CCl here?
**A.** The Potency was “inactive”.

**Q.** Which Potency does the source give for Oc1ccc(Cc2ccc(O)cc2)cc1 here?
**A.** The Potency was “inactive”.

**Q.** For O=C(O)CBr, which Potency is on record?
**A.** The Potency was “inactive”.

**Q.** For CC#Cc1cc(C)nc(Nc2ccccc2)n1, which Potency is on record?
**A.** Its Potency is “inactive”.

**Q.** For COC1=CC(=O)O[C@@H](/C=C/c2ccccc2)C1, which Potency is on record?
**A.** Its Potency is “inactive”.

**Q.** Which Potency does the source give for CCCC(C)(COC(N)=O)COC(N)=O here?
**A.** Its Potency is “inactive”.

**Q.** With CCOC(=O)C(SP(=S)(OC)OC)c1ccccc1 (stereo not given) as the compound, how does the Potency read?
**A.** The Potency was “inactive”.

**Q.** Which Potency does the source give for CCc1cc(OC)c(C[C@H](C)N)cc1OC here?
**A.** The Potency was “inactive”.

**Q.** Which Potency does the source give for C=C1C[C@@H]2[C@H](CC[C@]3(C)C(=O)CC[C@@H]23)[C@@]2(C)C=CC(=O)C=C12 here?
**A.** Its Potency is “inactive”.

**Q.** For CC(Cc1ccccc1)NCCn1cnc2c1c(=O)n(C)c(=O)n2C (stereo not given), which Potency is on record?
**A.** Its Potency is “inactive”.

**Q.** Which Potency does the source give for COc1ccc2c(C(=O)c3ccc(Cl)cc3)c(C)n(CC(=O)O)c2c1 here?
**A.** Its Potency is “inactive”.
